Data taken from PubChem BioAssay AID2551 (National Center for Advancing Translational Sciences (NCATS), 2010).
About 17,000 (5.5%) of roughly 310,000 compounds were called active. Roughly 11% stayed inconclusive and do not appear here. Calls follow the shape of the dose curve; as a rule, active = well fitted inhibition curve with a large enough effect; inconclusive = small, poorly fitted or top-dose-only effect, or effect the other way; inactive = no such curve, though single readings can be large or run the other way. The full list was thinned out, with actives kept by preference.

Target: Nuclear receptor ROR-gamma (Mus musculus) (UniProt P51450)
Assay: qHTS for inhibitors of ROR gamma transcriptional activity; also: nearly all actives have a fitted effect of over 60% in size
Conditions: Drosophila S2 Gal4-RORgamma UAS-luciferase reporter, 20 h; series mostly up to 53.6 µM; activity change, negative = inhibition: at the top concentration
Outline: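 ROR gamma transcriptional activity was tracked as Gal4-UAS luciferase output in stably transfected Drosophila Schneider cells, with compound added 1 hr before 700 uM copper sulfate induction and a 20 hr ambient-temperature incubation.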
% is scaled to controls: 0 for no effect and ±100 for the full control effect; potency is read from the fitted curve at half-maximal effect.

Nuclear receptor ROR-gamma (Mus musculus), sequence (P51450 whole entry, looked up): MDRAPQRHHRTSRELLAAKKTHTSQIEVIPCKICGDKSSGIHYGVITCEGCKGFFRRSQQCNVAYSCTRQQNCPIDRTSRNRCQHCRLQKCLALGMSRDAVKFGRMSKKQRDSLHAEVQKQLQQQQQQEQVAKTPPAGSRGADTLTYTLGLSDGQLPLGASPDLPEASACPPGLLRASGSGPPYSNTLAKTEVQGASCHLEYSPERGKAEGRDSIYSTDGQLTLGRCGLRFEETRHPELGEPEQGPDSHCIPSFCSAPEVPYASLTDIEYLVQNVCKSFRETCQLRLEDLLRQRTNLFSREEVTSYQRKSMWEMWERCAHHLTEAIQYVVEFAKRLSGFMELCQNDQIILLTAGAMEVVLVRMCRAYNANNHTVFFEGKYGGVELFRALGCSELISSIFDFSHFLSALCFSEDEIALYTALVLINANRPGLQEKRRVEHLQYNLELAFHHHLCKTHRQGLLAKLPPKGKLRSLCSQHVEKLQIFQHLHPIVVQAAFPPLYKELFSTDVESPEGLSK

Row | SMILES | activity change, negative = inhibition | Potency
1 | O=C(NC1CCCC1)C1CCN(C(=O)Nc2cccc(Cl)c2)CC1 | -13.1% (inactive) | 
2 | CCOC(=O)c1csc(CCNC(=O)c2oc3c(Cl)cc(C)cc3c2C)n1 | 13.3% (inactive) | 
3 | Cn1cccc1/C=N/NC(=O)CNc1cccc2ccccc12 | 1.27% (inactive) | 
4 | C/C(=N\NC(=O)c1ccc2ccccc2c1)c1cccnc1 | -21.8% (inactive) | 
5 | COc1cccc(C(=O)Nc2ccc(NC(=O)c3ccco3)cn2)c1 | 25.9% (inactive) | 
6 | Cc1ccc(NC(=O)C/C(N)=N/O)cc1Cl | 15.1% (inactive) | 
7 | O=C(/C=C/c1ccc(Cl)cc1)NCCCn1ccnc1 | -4.51% (inactive) | 
8 | Cc1[nH]c2ccccc2c1C(=O)COC(=O)C(C)C | 5.68% (inactive) | 
9 | Cc1ccc(S(=O)(=O)c2nnn3c2nc(N2CCN(c4ccccn4)CC2)c2ccccc23)cc1 | -12.8% (inactive) | 
10 | O=C(O)/C=C\C(=O)Nc1ccc(OCc2ccccc2)cc1 | 0.167% (inactive) | 
11 | COc1ccc2[nH]c(C)c(CCN(Cc3cccs3)C(=S)Nc3ccccc3OC)c2c1 | 38.3% (inactive) | 
12 | CCC1(C)Cc2c(sc3nc(SC)nc(N)c23)CO1 (stereo unspecified) | 1.66% (inactive) | 
13 | COc1ccc(NC(=S)N2CCC(NC(=O)c3cccc(F)c3)CC2)cc1 | -21.7% (inactive) | 
14 | O=S(=O)(NCC1CC1)c1ccc(F)c(Cl)c1 | 18.8% (inactive) | 
15 | O=C1CSC(=S)N1/N=C/c1ccc(O)c([N+](=O)[O-])c1 |  | 8910 nM (active)
16 | S=C(NCc1ccc(Cl)cc1)NC1CCCCC1 |  | 3550 nM (active)

Row | SMILES | activity change, negative = inhibition | Potency
17 | COc1ccc(C(=O)O)cc1S(=O)(=O)NCc1cccnc1 | 33.5% (inactive) | 
18 | O=C(NCCc1ccccc1)c1ccc2c(c1)N(Cc1ccccc1)CCS2 | 29.8% (inactive) | 
19 | COc1ccccc1-c1n[nH]c2c1[C@H](C)CC[C@H]2C(C)C |  | 3160 nM (active)
20 | Cc1cccc(OCc2ccc(C(=O)Nc3ccc(F)cc3)cc2)c1 | 27.9% (inactive) | 
21 | Cc1cccc(COc2ccccc2/C=N/Nc2ccc([N+](=O)[O-])cc2)c1 | 17.8% (inactive) | 
22 | CNC(=S)N/N=C/c1ccc(OCc2ccccc2)c(Br)c1 |  | 1260 nM (active)
23 | COc1ccc(N2CC(C(=O)N[C@@H](C)C(=O)N3CCCCC3)CC2=O)cc1 (stereo partly specified) | -8.28% (inactive) | 
24 | Cn1c(SCC(=O)N2CCCC2)nnc1-c1ccc2c(c1)OCO2 | 3.23% (inactive) | 
25 | Cc1ccc(N2CCN(c3ccc([N+](=O)[O-])cn3)CC2)c(C)c1 | -2.68% (inactive) | 
26 | S=C(NCc1ccc(Cl)cc1)NC12CC3CC(CC(C3)C1)C2 |  | 2000 nM (active)
27 | Cc1ccc(/C([O-])=C(/C(=S)NCc2ccco2)[n+]2ccccc2)cc1[N+](=O)[O-] | -3.72% (inactive) | 
28 | Cc1[nH]n(C(N)=S)c(=O)c1N=Nc1ccc(Cl)cc1Cl |  | 562 nM (active)
29 | O=C(CCN1c2ccccc2Sc2ccccc21)Nc1ccccc1 | 29.4% (inactive) | 
30 | CCCCNC(=O)C1(O)c2ccccc2NC(=O)N1c1ccc(Cl)cc1 (stereo unspecified) | 0.468% (inactive) | 
31 | COc1ccc(S(=O)(=O)NCCOc2ccccc2)cc1F | 29.1% (inactive) | 
